Source: PubChem BioAssay AID1159580 (chemical genetic matrix, 2015)
Values joined by “and” are separate entries in the source; they are usually repeats but may differ in a detail not shown here. Equal values may be shown once. Among all 5,500 compounds or so, about 2,000 (36%) were called active. About 18% were inconclusive and are not listed. No stated cut-off is given here; in the data, active means normalized growth mostly below about 0.91 (no sharp cut-off); inconclusive means no clear call, values can overlap the other calls; inactive means mostly above about 0.92. Some of the results follow.

Test: chemical genetic growth profiling, strain panel (AID 1159580);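 further: tested at 20 µM; growth read once vehicle control cultures reached saturation at 30 °C; 1 = growth at the plate median or of vehicle wells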
Conditions: S. cerevisiae deletion strains, growth OD

Measured: normalized growth

Cc1cn([C@H]2C[C@H](N=[N+]=[N-])[C@@H](CO)O2)c(=O)[nH]c1=O
inactive: locus YAL013W, strain DEP1, stronger effect = lower value 1.01 | locus YAL021C, strain ccr4, stronger effect = lower value 0.993 | locus YAL026C, strain drs2, stronger effect = lower value 0.995 | locus YAL030W, strain snc1, stronger effect = lower value 1 | locus YBL061C, strain skt5, stronger effect = lower value 1 | locus YBR009C, strain hhf1, stronger effect = lower value 1.02 | locus YBR021W, strain FUR4, stronger effect = lower value 0.998 | locus YBR023C, strain chs3, stronger effect = lower value 1 | locus YBR171W, strain sec66, stronger effect = lower value 0.996 | locus YBR229C, strain ROT2, stronger effect = lower value 1.01 | locus YBR231C, strain swc5, stronger effect = lower value 1 | locus YBR279W, strain paf1, stronger effect = lower value 0.979 | locus YCL011C, strain gbp2, stronger effect = lower value 1.02 | locus YCL016C, strain dcc1, stronger effect = lower value 0.965 | locus YCL029C, strain bik1, stronger effect = lower value 1.01 | locus YCL069W, strain vba3, stronger effect = lower value 0.99 | locus YCR088W, strain abp1, stronger effect = lower value 0.995 | locus YDL005C, strain med2, stronger effect = lower value 1 | locus YDL035C, strain GPR1, stronger effect = lower value 1.01 | locus YDL040C, strain nat1, stronger effect = lower value 0.994 | locus YDL074C, strain BRE1, stronger effect = lower value 1.02 | locus YDL101C, strain DUN1, stronger effect = lower value 1.01 | locus YDL134C, strain PPH21, stronger effect = lower value 1 | locus YDL185W, strain tfp1, stronger effect = lower value 1.01 | locus YDL192W, strain arf1, stronger effect = lower value 1.01 | locus YDR001C, strain nth1, stronger effect = lower value 0.994 | locus YDR069C, strain doa4, stronger effect = lower value 1.01 | locus YDR101C, strain arx1, stronger effect = lower value 1.02 | locus YDR137W, strain rgp1, stronger effect = lower value 0.966 | locus YDR150W, strain NUM1, stronger effect = lower value 1 | locus YDR159W, strain sac3, stronger effect = lower value 0.971 | locus YDR162C, strain NBP2, stronger effect = lower value 1 | locus YDR195W, strain ref2 0.983 | locus YDR297W, strain sur2, stronger effect = lower value 1.02 | locus YDR318W, strain mcm21, stronger effect = lower value 1 | locus YDR334W, strain swr1, stronger effect = lower value 1.01 | locus YDR335W, strain msn5, stronger effect = lower value 0.984 | locus YDR388W, stronger effect = lower value 1 | locus YDR392W, strain spt3, stronger effect = lower value 0.924 | locus YDR502C, strain sam2, stronger effect = lower value 1.02 | locus YEL003W, strain gim4, stronger effect = lower value 1.01 | locus YEL037C, strain rad23, stronger effect = lower value 1 | locus YEL061C, strain CIN8 (second series), stronger effect = lower value 0.999 | locus YEL061C, strain CIN8, stronger effect = lower value 1 | locus YER015W, strain faa2, stronger effect = lower value 0.997 | locus YER016W, strain bim1, stronger effect = lower value 0.991 | locus YER110C, stronger effect = lower value 1.02 | locus YER111C, strain swi4, stronger effect = lower value 0.976 | locus YER155C, strain BEM2 (second series), stronger effect = lower value 1 | locus YER155C, strain BEM2, stronger effect = lower value 0.988 | locus YER167W, strain BCK2, stronger effect = lower value 0.998 | locus YFR010W, strain ubp6, stronger effect = lower value 1.01 | locus YGL078C, strain dbp3, stronger effect = lower value 1.01 | locus YGL086W, strain mad1, stronger effect = lower value 1 | locus YGL167C, strain pmr1, stronger effect = lower value 1 | locus YGL173C, strain kem1, stronger effect = lower value 1.01 | locus YGL227W, strain vid30, stronger effect = lower value 0.996 | locus YGL240W, strain doc1, stronger effect = lower value 1 | locus YGL248W, strain PDE1, stronger effect = lower value 1.01 | locus YGL253W, strain hxk2, stronger effect = lower value 0.981 | locus YGR078C, strain PAC10, stronger effect = lower value 1.01 | locus YGR135W, strain pre9, stronger effect = lower value 1.01 | locus YGR229C, strain SMI1, stronger effect = lower value 1.01 | locus YGR252W, strain gcn5, stronger effect = lower value 1.05 | locus YHR013C, strain ard1, stronger effect = lower value 0.969 | locus YHR027C, strain rpn1, stronger effect = lower value 1.03 | locus YHR030C, strain SLT2, stronger effect = lower value 1 and 0.984 | locus YHR079C, strain IRE1 (second series), stronger effect = lower value 0.998 | locus YHR079C, strain IRE1, stronger effect = lower value 0.966 | locus YHR094C, strain hxt1, stronger effect = lower value 1.01 | locus YHR129C, strain ARP1, stronger effect = lower value 1 | locus YHR142W, strain chs7, stronger effect = lower value 0.972 | locus YHR200W, strain rpn10, stronger effect = lower value 1.01 | locus YIL066C, strain RNR3, stronger effect = lower value 1.01 | locus YIL073C, strain SPO22, stronger effect = lower value 1.05 | locus YIL125W, strain kgd1, stronger effect = lower value 1.01 | locus YIR030C, strain dcg1, stronger effect = lower value 1 | locus YJL092W, strain hpr5, stronger effect = lower value 1.01 | locus YJL095W, strain BCK1 (second series), stronger effect = lower value 1.01 | locus YJL095W, strain BCK1, stronger effect = lower value 1.01 and 0.973 | locus YJL115W, strain asf1, stronger effect = lower value 1 | locus YJL129C, strain trk1, stronger effect = lower value 0.948 | locus YJL134W, strain LCB3, stronger effect = lower value 0.999 | locus YJL154C, strain vps35, stronger effect = lower value 0.998 | locus YJL164C, strain tpk1, stronger effect = lower value 0.981 | locus YJL166W, strain qcr8, stronger effect = lower value 1.03 | locus YJL168C, strain set2, stronger effect = lower value 0.999 | locus YJL187C, strain SWE1 (second series), stronger effect = lower value 1.01 | locus YJL187C, strain SWE1, stronger effect = lower value 1.01 | locus YJR043C, strain POL32, stronger effect = lower value 1.02
